# Measurements published in PubChem BioAssay (Tox21).
# A number with no mark means an inactive call. Calls come from the whole dose curve; as a rule, active = well fitted curve in the direction sought with a large enough effect in the repeat runs; inconclusive = weak or mixed curves; inactive = flat fitted curve, though single readings scatter.
# Test: qHTS assay to test for compound auto fluorescence at 590 nm (red) in HepG2 cell free culture (AID 720684)
# Conditions: cell-free medium autofluorescence, red 540/590 nm; series mostly up to 91.3 µM; fluorescence, % of Rose Bengal: at the top concentration
# Source text: U.S. Tox21 Program National Center for Advancing Translational Sciences [NCATS] NIH Chemical Genomics Center [NCGC] U.S. Environmental Protection Agency [EPA] National Institutes of Environmental Health Sciences [NIEHS] National Toxicology Program [NTP] U.S. Food and Drug Administration [FDA] Tox21 Assay Overview: Compound auto fluorescence often interferes with screening of the compound library against various biological targets and signaling pathways. Some of these compounds may have fluorophoric properties. Such properties may interfere with the assay outputs resulting in false positives and/or negatives. To decrease such complications and ensure the compound activities are relevant in terms of biological response, the Tox21 10K compound library was screened for auto fluorescence. From the fluorophores used as reporter signals in our screening assays, the auto fluorescence equivalencies of compounds against three fluorophores have been evaluated: Triamterene, Fluorescein and Rose Bengal sodium for blue, green and red fluorescence, respectively. The fluorescence intensities were measured using Excitation/Emission wavelengths at 405/460nm, 485/535nm and 540/590nm for blue, green and red labels, respectively. This assay includes the red fluorescence data.
# Tox21 Assay Protocol Summary: 5 uL of culture medium (MEM containing 10% FBS) per well was dispensed into black wall/clear bottom 1536-well plates using a Multidrop Combi Dispenser (ThermoFisher Scientific, Waltham, MA). After 23 nL compound or DMSO vehicle was transferred into assay plate by a pintool work station (Kalypsys, San Diego, CA), fluorescence intensities in the assay plates were measured by an Envision (PerkinElmer, Shelton, CT) plate reader using three labels for measuring blue, green and red fluorescence at […] 460, 535 and 590nm respectively.
# % is set by controls: 0 for no effect and ±100 for the full control effect.
row,SMILES,"fluorescence, % of Rose Bengal"
1,O=S(=O)(c1ccccc1)c1ccc(Cl)cc1,0.0045%
2,CN1CCCN=C1/C=C/c1cccs1,-0.0089% [at 46 µM]
3,CCC(Cc1ccccc1)(C(=O)c1ccc(N2CCOCC2)cc1)N(C)C (stereo not given),-0.492%
4,CC(N)CN (stereo not given),-0.0309% [at 95.7 µM]
5,CC(=O)Nc1ccccc1C,0.169% [at 95.7 µM]
6,O=C(CCCN1CCN(c2ccc(F)cc2)CC1)NC1c2ccccc2CSc2ccccc21 (stereo not given),-0.269% [at 46 µM]
7,COc1ccccc1N=Nc1c(S(=O)(=O)O)cc2cc(S(=O)(=O)O)cc(NC(C)=O)c2c1O,0.738%
8,CO/N=C1\CN(c2nc3c(cc2F)c(=O)c(C(=O)O)cn3C2CC2)CC1CN (stereo not given),0.924% [at 46 µM]
9,O=C(NCCCN1CCOCC1)c1ccc(Cl)cc1,-0.122% [at 46 µM]
10,CNC(=O)N(c1ccccc1)c1ccccc1,-0.207%
11,CCC(C(=O)OCCOCCN(CC)CC)c1ccccc1 (stereo not given),-0.118% [at 46 µM]
12,CCCCCCCC/C=C\CCCCCCCC(=O)OC,0.0942%
13,c1cnc2c(n1)CCCC2,0.223%
14,OC/C(Br)=C(\Br)CO,0.004%
15,O=C(O)c1snc(Cl)c1Cl,-0.0271%
16,CCn1nc(C)c2c1C(=O)NCC(c1ccc(O)cc1)=N2,-0.0711%
17,CCn1cc(C(=O)O)c(=O)c2cc(F)c(N3CCNCC3)nc21,-0.483% [at 18.6 µM]
18,C[C@@H]1C[C@H]2[C@@H]3CCC4=CC(=O)C=C[C@]4(C)[C@@]3(F)[C@@H](O)C[C@]2(C)[C@H]1C(=O)CO,0.536% [at 46 µM]
19,CCCCCCCCCCCC[N+](C)(C)CCCS(=O)(=O)[O-],-0.0236% [at 95.7 µM]
20,CC1CC(=O)NN=C1c1ccc(NCC(C)(C)NCC(O)COc2cc(Cl)ccc2C#N)cc1 (stereo not given),-0.0753% [at 46 µM]

row,SMILES,"fluorescence, % of Rose Bengal"
1,CCCCC(CC)C(=O)OCCOCCOCCOCCOC(=O)C(CC)CCCC (stereo not given),-0.0805%
2,Cc1ccc(S(=O)(=O)NC2CCCCC2)cc1,0.0455%
3,COCC(O)CO (stereo not given),0.046% [at 95.7 µM]
4,C[C@]12CCC(=O)C=C1C=C[C@@H]1[C@@H]2CC[C@@]2(C)[C@H]1CC[C@@]21CCC(=O)O1,-0.203% [at 46 µM]
5,CCCOC(=O)c1ccc(C(=O)OCCC)nc1,0.206%
6,CCCCOC(=O)CCS,-0.161%
7,C=CC(=O)NCOCC(C)C,-0.0951%
8,NC(=O)Cn1c(=O)cc(CCN2CCN(c3nccc4sccc34)CC2)c2ccc(F)cc21,0.0033%
9,CCCCCCCCCCOS(=O)(=O)O,-0.348%
10,C=CCOC(=O)/C=C\C(=O)OCC=C,-0.0416% [at 95.7 µM]
11,CNC(=S)NC,-0.232%
12,C=CC(=C)CCCC(C)(C)OC(C)=O,-0.125%
13,CCCCCCCCCCCCCCCCBr,0.119% [at 18.6 µM]
14,O=Cc1c(Cl)cccc1Cl,-0.111% [at 95.7 µM]
15,CC1=C(/C=C/C(C)=C\C=C\C(C)=C\C(=O)O)C(C)(C)CCC1,0.362%
16,CCCCC1C(=O)N(c2ccccc2)N(c2ccc(O)cc2)C1=O (stereo not given),-0.239% [at 18.6 µM]
17,Cc1ccc(Nc2nccc(N(C)c3ccc4c(C)n(C)nc4c3)n2)cc1S(N)(=O)=O,-0.165% [at 46 µM]
18,COCCOC(=O)C1=C(C)NC(C)=C(C(=O)OC/C=C/c2ccccc2)C1c1cccc([N+](=O)[O-])c1 (stereo not given),0.0049% [at 46 µM]
19,O=C(OCCOCCO)c1ccccc1Nc1cccc(C(F)(F)F)c1,-0.0242% [at 18.6 µM]
20,COC(=O)Nc1nc2ccc(C(=O)c3cccs3)cc2[nH]1,-0.0057% [at 46 µM]
